According to PubChem BioAssay (NCATS):
Results filed as inconclusive are left out. Where a call stands in place of a potency, no number is given. Calls of active or inactive are those of the source. The call rests on the fitted dose curve; in most records, active means well fitted curve in the direction sought with a large enough effect; inconclusive means small, poorly fitted or top-dose-only effect, or another doubt; inactive means no such curve, though single readings can be large; an effect the other way counts as inactive or inconclusive.

molecular target: Calcium and integrin-binding protein 1 (Homo sapiens) (UniProt Q99828); experiment: Confirmatory qHTS for Identification of Calcium Integrin Binding Protein 1 (CIB1) Competitor (AID 1508617); conditions: CIB1 binding competition assay, biochemical qHTS; series mostly up to 114 µM; further: nearly all actives have a fitted effect of over 65% in size; further: potency means the concentration at half of the fitted maximal effect
Sequence (Q99828 whole entry, looked up): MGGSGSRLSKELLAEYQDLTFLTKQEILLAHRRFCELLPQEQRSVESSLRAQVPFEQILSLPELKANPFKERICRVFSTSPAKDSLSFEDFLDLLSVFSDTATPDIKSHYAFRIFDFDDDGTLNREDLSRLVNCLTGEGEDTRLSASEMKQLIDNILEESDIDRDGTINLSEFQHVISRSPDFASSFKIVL
Summary of the method: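 Binding competition between test compounds and fluorescent alphaIIb peptide for 1 uM CIB1-GST is monitored by FP at 480/540 nm. Final compound range is up to 114 uM; unlabeled peptide serves as reference competitor.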

| SMILES | Potency |
| --- | --- |
| O=c1cc(-c2ccccc2)oc2cc(O)c(O)c(O)c12 | 39.8 µM (active) |
| O=C(O)c1c(Cl)c(Cl)c(Cl)c(Cl)c1-c1c2cc(I)c(=O)c(I)c-2oc2c(I)c(O)c(I)cc12 | inactive |
| C=C1C(=O)[C@@]23C(CC[C@@H]1[C@H]2O)[C@@]12CO[C@]3(O)[C@@H](O)[C@@H]1C(C)(C)CC[C@@H]2O (stereo partly specified) | 25.1 µM (active) |
| CCc1ccc(C=C2SC(=S)NC2=O)cc1 | 8.91 µM (active) |

molecular target: Calcium and integrin-binding protein 1 (Homo sapiens) (UniProt Q99828); experiment: Validation qHTS for Identification of Calcium Integrin Binding protein 1 (CIB1) Competitor (AID 1508618); conditions: CIB1-GST / FITC-alphaIIb peptide fluorescence polarization; series mostly up to 114 µM
Summary of the method: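 In this qHTS validation, the LOPAC set (up to 114 uM) was tested for blocking CIB1 binding to a fluorescein-tagged alphaIIb peptide, with FP detection at 480/540 nm.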

| SMILES | outcome |
| --- | --- |
| NCCS | inactive |
| CC(C)NCC(O)COc1cccc2[nH]ccc12 (stereo unspecified) | inactive |
| CCN(CC)CCNC(=O)c1ccc(N)cc1 | inactive |
| CCN1CCC[C@H]1CNC(=O)c1cc(S(N)(=O)=O)ccc1OC | inactive |
| O=C1NC(=O)C(c2ccccc2)(c2ccccc2)N1 | inactive |
| CC(=O)c1ccc(S(=O)(=O)NC(=O)NC2CCCCC2)cc1 | inactive |
| Clc1ccc(C(c2ccc(Cl)cc2)n2cc[n+](CC(OCc3ccc(Cl)cc3Cl)c3ccc(Cl)cc3Cl)c2)cc1 (stereo unspecified) | inactive |
| COc1ccccc1N1CCN(CCCNc2cc(=O)n(C)c(=O)n2C)CC1 | inactive |
| CCN(CC)CCOC(=O)c1ccc(N)cc1 | inactive |
| CN(C)CCC(c1ccccc1)c1ccccn1 (stereo unspecified) | inactive |
| NC(N)=Nc1nc(CSCC/C(N)=N/S(N)(=O)=O)cs1 | inactive |
| Clc1ccc(Cn2c(CN3CCCC3)nc3ccccc32)cc1 | inactive |
| C[N+](C)(C)CCCCCC[N+](C)(C)C | inactive |
| CCCNC(=O)NS(=O)(=O)c1ccc(Cl)cc1 | inactive |
| COc1ccc(Cc2nccc3cc(OC)c(OC)cc23)cc1OC | inactive |
| COc1cccc(-c2cc(=O)c3ccccc3o2)c1N | inactive |
| O=C(NCCN1CCOCC1)c1ccc(Cl)cc1 | inactive |
| CC1(C)CCC2=C(O1)c1ccccc1C(=O)C2=O | inactive |
| O=c1cc(-c2ccc(O)cc2)oc2cc(O)cc(O)c12 | inactive |
| CC1=C(/C=C/C(C)=C/C=C/C(C)=C/C(=O)Nc2ccc(O)cc2)C(C)(C)CCC1 | inactive |
| CC(=O)O[C@]1(C(C)=O)CC[C@H]2[C@@H]3C=C(Cl)C4=CC(=O)[C@@H]5C[C@@H]5[C@]4(C)[C@H]3CC[C@@]21C | inactive |
| CCN(CC)C(=O)c1ccc(O)c(OC)c1 | inactive |
| CC(C)(C)c1ccc(C(O)CCCN2CCC(C(O)(c3ccccc3)c3ccccc3)CC2)cc1 (stereo unspecified) | inactive |
| CC(=O)N[C@@H](CS)C(=O)O | inactive |
| O=C1NCC2(CCN(CCc3ccccc3)CC2)O1 | inactive |

molecular target: Calcium and integrin-binding protein 1 (Homo sapiens) (UniProt Q99828); experiment: Primary qHTS for Identification of Calcium Integrin Binding Protein 1 (CIB1) Competitor (AID 1508620); conditions: CIB1-GST / FITC-alphaIIb peptide fluorescence polarization; series mostly up to 57.7 µM; further: potency means the concentration at half of the fitted maximal effect
Summary of the method: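 Fluorescence polarization competition: GST-tagged CIB1 (1 uM final) preincubated with compound 15 min at room temperature, then FITC-labelled alphaIIb peptide (100 nM final) added. After 15 min at room temperature, polarization read at Ex 480/Em 540.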

| SMILES | Potency |
| --- | --- |
| NS(=O)(=O)c1cccc2c1C(=O)c1cccc(O)c1C2=O | inactive |
| CC(C)NCC(O)COc1cccc2[nH]ccc12 (stereo unspecified) | inactive |
| CCN(CC)CCNC(=O)c1ccc(N)cc1 | inactive |
| CCN1CCC[C@H]1CNC(=O)c1cc(S(N)(=O)=O)ccc1OC | inactive |
| O=C1NC(=O)C(c2ccccc2)(c2ccccc2)N1 | inactive |
| O=C(O)C(O)Cc1ccc(O)c(O)c1 (stereo unspecified) | inactive |
| CC(=O)c1ccc(S(=O)(=O)NC(=O)NC2CCCCC2)cc1 | inactive |
| Clc1ccc(C(c2ccc(Cl)cc2)n2cc[n+](CC(OCc3ccc(Cl)cc3Cl)c3ccc(Cl)cc3Cl)c2)cc1 (stereo unspecified) | inactive |
| COc1ccccc1N1CCN(CCCNc2cc(=O)n(C)c(=O)n2C)CC1 | inactive |
| CCN(CC)CCOC(=O)c1ccc(N)cc1 | inactive |
| Clc1ccc(Cn2c(CN3CCCC3)nc3ccccc32)cc1 | inactive |
| O=C(Nc1ccccc1-c1cn2c(CN3CCNCC3)csc2n1)c1cnc2ccccc2n1 | inactive |
| C[N+](C)(C)CCCCCC[N+](C)(C)C | inactive |
| CCCNC(=O)NS(=O)(=O)c1ccc(Cl)cc1 | inactive |
| COc1cc2nc(-c3ccc(N4CCN(C)CC4)cc3)nc(NCCN3CCOCC3)c2cc1OC | inactive |
| COc1ccc(-c2coc3cc(O)cc(O)c3c2=O)cc1 | inactive |
| COc1cccc(-c2cc(=O)c3ccccc3o2)c1N | inactive |
| O=c1cc(-c2ccc(O)cc2)oc2cc(O)cc(O)c12 | inactive |
| C=C1C(=O)[C@@]23C(CC[C@@H]1[C@H]2O)[C@@]12CO[C@]3(O)[C@@H](O)[C@@H]1C(C)(C)CC[C@@H]2O (stereo partly specified) | 44.7 µM (active) |
| CN(C)CCC=C1c2ccccc2COc2ccc(CC(=O)O)cc21 | inactive |
| CC1=C(/C=C/C(C)=C/C=C/C(C)=C/C(=O)Nc2ccc(O)cc2)C(C)(C)CCC1 | inactive |
| CC(=O)O[C@]1(C(C)=O)CC[C@H]2[C@@H]3C=C(Cl)C4=CC(=O)[C@@H]5C[C@@H]5[C@]4(C)[C@H]3CC[C@@]21C | inactive |
| CCN(CC)C(=O)c1ccc(O)c(OC)c1 | inactive |
| CC(C)(C)c1ccc(C(O)CCCN2CCC(C(O)(c3ccccc3)c3ccccc3)CC2)cc1 (stereo unspecified) | inactive |
| NC(=O)c1cccc2[nH]c(-c3ccc([C@H]4CCCN4)cc3F)nc12 | inactive |
| CC(=O)N[C@@H](CS)C(=O)O | inactive |
| O=C1NCC2(CCN(CCc3ccccc3)CC2)O1 | inactive |
